# Compound activity from PubChem BioAssay.
# Anthrax LF prot: inhibitors of Bacillus anthracis lethal factor protease. P15917. multiplex microsphere protease cleavage assay, LF. inhibition, % at 10 µM. 0.12% of 360,000 active
# Bead autofluor: flagged as autofluorescent in microsphere protease counterscreen. fluorescence intensity (no concentration beside the values). 3.1% of 360,000 active. AID 624483. compound autofluorescence counterscreen, microsphere flow cytometry; hits give high values; in the data active = fluorescence intensity above about 16000; inconclusive = no clear call, values can overlap the other calls
# BoNT A protease: blocks Botulinum neurotoxin A light chain protease; AID 588499; multiplex microsphere protease substrate cleavage, flow cytometry; inhibition, % at 10 µM; 0.17% of 360,000 active
# MazEF act: MazEF (E. coli) toxin RNase activation | P0AE70 | activation, % at 20 µM | FAM/BHQ RNA-DNA oligo cleavage fluorescence, 5 h | 0.32% of 350,000 active | AID 504720; in the data active = activation above about 50%
# BoNT F protease: blocks Botulinum neurotoxin F light chain protease; Multiplex microsphere protease cleavage assay, flow cytometry; inhibition, % at 10 µM; 0.22% of 360,000 active; in the data active = inhibition above about 35%, passing the limit was not always enough; inconclusive = no clear call, values can overlap the other calls
# Numbers stand for hits; - = inactive; ? = inconclusive; . = no result shown; + = active, no number. An excerpt weighted towards active compounds, which were near 3.7% of everything screened. Cut-off read from the data, not from the text of the source, unless noted: active = inhibition above about 30%; inconclusive = no clear call, values can overlap the other calls; inactive = below that.
SMILES,Anthrax LF prot,Bead autofluor,BoNT A protease,MazEF act,BoNT F protease
O=C(CN1C(=O)c2ccccc2S1(=O)=O)Nc1cccc(S(=O)(=O)N2CCCCC2)c1,-,-,-,-,-
Cc1nnc(NC(=O)CSc2nnc(C(C)NC(=O)c3ccccc3F)n2C)s1 (centres undefined),-,-,-,-,-
N#Cc1c(SCC(N)=O)nsc1SCc1ccccc1Cl,-,-,-,-,-
CCCN(Cc1nnc(-c2cccs2)o1)C(=O)c1cccc(S(=O)(=O)N2CCOCC2)c1,-,?,-,-,?
CCCOc1ccc(C(CC(=O)O)NC(=O)C23CC4CC(CC(C4)C2)C3)cc1 (centres undefined),-,23418,-,-,-
Cc1cc(/C=C2\NC(=S)N(C)C2=O)ccc1N1CCCC1,-,-,-,214,-
CNC(=O)/C=C/c1cccc(C(F)(F)F)c1,-,-,-,-,40
COc1ccc(NC(=O)N2CCCC2)cc1OC,-,-,-,-,-
C[C@]12c3[nH]c4ccc(Cl)cc4c3CCN1C(=O)[C@@H](CC(=O)NCc1ccco1)C[C@@H]2C(=O)N1CCCCC1,-,-,-,-,-
c1ccc(CSc2nncn2-c2ccccn2)cc1,-,22351,-,-,-
COCCn1c(SCC(=O)Nc2ccc3c(c2)OCCO3)nnc1-c1c[nH]c2ccccc12,-,22982,-,-,-
CCOc1ccc(NC(=O)N(CCN2CCOCC2)Cc2ccc3c(c2)CCCN3CC)cc1,-,-,-,-,-
Cc1cc(NC(=O)CCN2C(=O)C3C4CCC(C4)C3C2=O)cc(C)c1Br (centres undefined),-,-,-,-,-
COn1c(=S)[nH]c2ccccc2c1=O,-,22258,?,-,-
CCOc1ccc(N2CSC(=S)N(c3ccc(OCC)cc3)C2)cc1,31.9,-,-,-,?
CCCCn1nnc(NC(=O)COc2ccc(Cl)c(C)c2)n1,-,17759,-,-,-
CCOc1cc(C(=S)N2CCCC2)ccc1OC,-,-,-,-,-
CCOC(=O)C(=CNc1ccc(N2CCCCC2)c(S(=O)(=O)Nc2ccccc2OC)c1)C(=O)OCC,-,-,-,-,-
CCN(CC)CCC=C(c1cccs1)c1cccs1,-,-,-,-,-
CC(C)OC(=O)c1ccc(Cn2nnc3ccccc3c2=O)cc1,-,20849,-,-,-
Cc1ccc(-c2csc3ncnc(Sc4nnc(CN5CCCCCC5=O)o4)c23)cc1,-,16668,-,-,-
O=C1CN(C(=O)CSc2nncn2-c2ccccc2)c2ccccc2N1,-,21221,-,-,-
Cc1ccccc1-c1nc(CS(=O)(=O)CC(=O)NCCCN2CCCC2)c(C)o1,-,-,-,-,-
Cc1ccccc1C(=O)NC1CCN(Cc2ccccc2)CC1,-,-,-,-,-
CC(C)(C)NC(=O)C12CCC(C)(c3nc4ccccc4nc31)C2(C)C (centres undefined),-,22617,-,-,-
SMILES,Anthrax LF prot,Bead autofluor,BoNT A protease,MazEF act,BoNT F protease
O=C(CCC1CCCCC1)NCCS(=O)(=O)N1CCN(c2ccccc2)CC1,-,-,-,-,-
O=C(NCC(c1ccco1)N1CCCCC1)c1ccc(S(=O)(=O)Nc2ccccc2)cc1 (centres undefined),-,?,-,-,-
CCOC(=O)CCC(=O)Nc1ccccc1C(N)=O,-,22534,?,-,-
CCCCn1c(SCC(=O)NCc2ccccc2)nc2ccc(N3CCOCC3)cc2c1=O,-,-,-,-,-
COc1ccc(N(C(=O)c2ccco2)S(=O)(=O)c2cc(Cl)c(Cl)cc2Cl)cc1,-,23813,-,-,-
Cc1cc(C)cc(OC(C)c2ccnc3nc(/N=C/N(C)C)nn23)c1 (centres undefined),-,-,-,-,-
Cc1cccc(N2C(=O)c3cccc4c(N)ccc(c34)C2=O)c1,-,-,-,-,-
COc1cc(-c2nnc(SCC#CCO)o2)cc(OC)c1OC,-,22486,-,-,-
Cc1cc(N(CN2CCCC2=O)C(=O)c2ccccc2)no1,-,23950,-,-,-
CN(C(=O)COC(=O)c1ccc([N+](=O)[O-])cc1N)c1ccccc1,-,-,-,70,-
COc1ccc(NC(=O)CCC(=O)Nc2nnc(C(F)(F)F)s2)c(OC)c1,-,18599,-,-,-
Cc1cc(C)c(C#N)c(SCc2ccccc2C)n1,-,-,-,-,-
CCCSc1nc(O)c(CC)c(=O)n1C(C)CC (centres undefined),-,19471,?,-,-
CCOc1cc(S(=O)(=O)N2CCCC2)ccc1Cl,-,-,-,-,-
c1nc(N2CCCC2)c2[nH]cnc2n1,-,23416,?,-,-
CCc1cccc(OCCCN2C(=O)NC(C)(C)C2=O)c1,-,22570,-,-,-
COc1cccc(OCC(O)CNC(C)c2ccccc2)c1 (centres undefined),-,-,-,-,-
CCC(C)Sc1cc(-c2nc3cc(C)ccn3c2NC2CCCCC2)ccc1OC (centres undefined),-,23753,-,-,-
CCOc1ccc(S(=O)(=O)N2CCCC(C(=O)NCc3cccnc3)C2)cc1 (centres undefined),-,-,-,-,-
CCC(C)(C)c1ccc(OCCN2C(=O)NC(C)(C)C2=O)cc1,-,22180,-,-,-
CCOC(=O)C1(C)CCCN(C(=O)c2cc(C)on2)C1 (centres undefined),-,-,-,.,-
COc1ccc2c(c1)Cc1sc(NC(=O)c3cccs3)nc1-2,-,18806,-,-,-
O=c1ccc(S(=O)(=O)N2CCCC2)cn1Cc1nc(-c2ccc(F)cc2)no1,-,57271,-,-,-
O=c1[nH]c(=S)n(Cc2ccc(F)cc2)c(O)c1C=NCc1cccnc1,-,16199,-,-,-
CC1(C)CC(=O)C(C=NCC2CCCO2)=C(O)C1 (centres undefined),-,25274,-,-,-
SMILES,Anthrax LF prot,Bead autofluor,BoNT A protease,MazEF act,BoNT F protease
Cc1ccc(CNC(=O)CSc2nc3ccsc3c(=O)n2NC(=O)c2ccccc2)cc1,-,23505,-,-,-
Cn1cc(S(=O)(=O)NC[C@H]2O[C@@H](n3cnc4c(N)ncnc43)[C@H](O)[C@@H]2O)cn1,-,-,-,-,-
COc1ccc(-n2c(SCC(C)=O)nc3sc(C)c(C)c3c2=O)cc1,-,-,-,-,?
Cc1noc(C)c1Cn1c(C)c(C(=O)NCc2ccc3c(c2)OCCO3)sc1=O,-,-,-,.,-
O=C1C2CCCN2C(=O)N1CCCN1CCN(c2ccc([N+](=O)[O-])cc2)CC1 (centres undefined),-,-,-,-,46
CCNC(=O)NC(=O)CSc1ccc(S(=O)(=O)N2CCCCC2)cn1,-,-,-,-,-
CC(C)NS(=O)(=O)c1ccc(OCC(=O)Nc2ccc(F)cc2F)cc1,-,24368,-,-,-
COc1ccc(N(C)C(=O)CCC(=O)Nc2ccc3nc(N4CCOCC4)cc(C)c3c2)c(OC)c1,-,16645,-,-,-
CC1SC(c2cccc(Cl)c2)NC1=O (centres undefined),-,24188,-,-,-
